Compound activity: PubChem, National Center for Advancing Translational Sciences (NCATS)
Tau fluor cs: Counterscreen qHTS for Inhibitors of Tau Fibril Formation, Fluorescence Polarization | tau K18 P301L Alexa594 fluorescence, heparin fibrillization | Potency, µM (titrated, usually from 57.7 µM), for the others: at the highest dose activity change, negative = decrease | 0.93% of 280,000 active; also: potency is read from the fitted curve at half-maximal effect; nearly all actives have a fitted effect of over 55% in size
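Human tau K18 P301L (15 uM unlabeled, 0.24 uM Alexa 594-labeled) in 100 mM sodium acetate pH 7 with 20 uM heparin, 6 hr at 37 C. ThT 30 uM added, 1 hr ambient; Alexa 594 FP and total fluorescence read at 555/632 nm.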
Coupling enz: qHTS Assay for Inhibitors of Fructose-1,6-bisphosphate Aldolase from Giardia Lamblia: Coupling assay counterscreen. AID 2472, 2010. activity change, negative = inhibition, % at 58.2 µM, hits read low. 0.67% of 290,000 active. coupling enzyme system counterscreen, AmpLite Red fluorescence; in the data active = activity change below about -30%
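First, compound is pin-transferred into glyceraldehyde-3-phosphate coupling-enzyme reagent at 57.5 uM final and held 10 min at RT. Next, substrate, coupling system and AmpLite Red are added. After 20 min RT, fluorescence (525/598 nm) is read.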
Tau fibril FP: qHTS for Inhibitors of Tau Fibril Formation, Fluorescence Polarization; K18 P301L tau heparin fibrillization, Alexa594 FP, 6 h; AID 1468, 2008; Potency, µM (series often up to 57.7 µM), for the others: top-dose activity, negative = inhibition, most hits filed as inhibitors; 0.39% of 280,000 active; Microtubule-associated protein tau (Homo sapiens), P10636; also: potency is read from the fitted curve at half-maximal effect; nearly all actives have a fitted effect of over 55% in size
Target sequence (P10636 561-689 P618L limits assumed): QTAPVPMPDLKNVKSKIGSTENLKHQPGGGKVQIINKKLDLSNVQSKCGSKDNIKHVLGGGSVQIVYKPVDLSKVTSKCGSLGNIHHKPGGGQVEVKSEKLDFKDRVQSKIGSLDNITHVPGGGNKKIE
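Compound effects on tau fibrillization are measured by Alexa 594 fluorescence polarization (ex 555, em 632 nm). K18 P301L tau is used at 15 uM with 0.24 uM labeled tracer, and 20 uM heparin induces aggregation over 6 hr at 37 C.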
Sfp inh: qHTS Assay for Inhibitors of Bacillus subtilis Sfp phosphopantetheinyl transferase (PPTase) | Biochemical Sfp PPTase activity, qHTS | Potency, µM, for inactives: largest response in the series, negative = inhibition, most hits filed as inhibitors | 3.5% of 310,000 active | AID 1490, 2009;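 also: the enzyme is Sfp with the accession as filed and its product quenches rhodamine fluorescence; potency is read from the fitted curve at half-maximal effect; 0% = enzyme reaction without inhibitor and -100% = no enzyme wells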
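Fluorescence-quenching assay: 15 nM Sfp-PPTase preincubated 15 min at room temperature with compound, then 5 uM rhodamine-CoA and 12.5 uM BHQ-2-labelled YbbR peptide added. Fluorescence (ex 525/em 598 nm) read at start and after 30 min; difference gives rate.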
Tau fibril ThT: qHTS for Inhibitors of Tau Fibril Formation, Thioflavin T Binding | Potency, µM (highest dose often 57.4 µM), for inactives: top-dose activity, negative = inhibition, usual class: inhibitors | AID 1460, 2008 | 2.1% of 270,000 active | recombinant tau K18 P301L (four-repeat tau fragment), heparin-induced fibrillization, ThT fluorescence | Microtubule-associated protein tau (Homo sapiens), P10636; also: potency is read from the fitted curve at half-maximal effect; nearly all actives have a fitted effect of over 55% in size
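K18 P301L tau (15 uM + 0.24 uM Alexa 594-tagged), heparin 20 uM, NaOAc pH 7, 6 h 37 C; ThT 30 uM, 1 h RT, ex 450/em 510 nm.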
G9a inh: qHTS Assay for Inhibitors of Histone Lysine Methyltransferase G9a; Histone-lysine N-methyltransferase EHMT2 (Homo sapiens), Q96KQ7; G9a H3K9 monomethylation, AlphaScreen, 2 h; Potency, µM (top dose mostly 102 µM), inactives show at the highest dose activity, negative = inhibition, usual class: inhibitors; 8.8% of 350,000 active; also: potency is read from the fitted curve at half-maximal effect; nearly all actives have a fitted effect of over 75% in size
Target sequence (Q96KQ7 913-1193 limits assumed): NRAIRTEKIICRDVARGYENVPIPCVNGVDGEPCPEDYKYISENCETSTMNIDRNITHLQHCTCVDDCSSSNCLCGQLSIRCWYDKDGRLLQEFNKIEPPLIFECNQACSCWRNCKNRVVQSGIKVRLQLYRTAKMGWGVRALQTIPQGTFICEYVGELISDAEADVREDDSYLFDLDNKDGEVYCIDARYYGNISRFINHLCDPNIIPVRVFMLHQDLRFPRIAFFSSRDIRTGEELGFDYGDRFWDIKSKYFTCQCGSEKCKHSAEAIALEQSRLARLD
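Quantitative HTS format: methyltransferase activity on a biotin-tagged H3K9 peptide is measured by AlphaScreen, using a rabbit anti-monomethyl-H3K9 antibody with streptavidin donor and anti-IgG acceptor beads. Final levels are 20 nM enzyme, 500 nM peptide, 20 uM SAM; 2 h RT.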
* marks the source's active call; other numbers are inactive results; ? = inconclusive; · = not tested or not shown; ! = not active in a repeat; [ ] = another dose, or the depositor's remark. Sampled rows, rich in hits. Any-hit rate of the full collection: about 11%. Unless noted, calls follow the shape of the dose curve; as a rule, active = well fitted curve in the direction sought with a large enough effect; inconclusive = small, poorly fitted or top-dose-only effect, or another doubt; inactive = no such curve, though single readings can be large; an effect the other way counts as inactive or inconclusive. Unless noted, % is scaled to controls: 0 for no effect and ±100 for the full control effect.

SMILES	Tau fluor cs	Coupling enz	Tau fibril FP	Sfp inh	Tau fibril ThT	G9a inh
COc1cc(CNc2ccc(NC(C)=O)cc2)ccc1OCc1ccccc1C	?	-1.3	?	-4.5%	?	39.8µM*
O=C(c1ccccc1)c1ccc(OCCOCCN2CCN(Cc3ccccc3)CC2)cc1	-9.0%	-0.3	2.3%	56.2µM*	-12.1%	·
CCOc1ccccc1CNC(=O)c1cnn(-c2ccc(C)cc2)c1-n1cccc1	-4.6%	·	4.3%	·	-13.9%	-20.2%[59 µM]
O=C(Oc1ccc(OC(=O)C2CCC2)cc1)C1CCC1	-5.1%	0.3	1.0%	-20.5%	-12.7%	-4.0%[59 µM]
C=C1CCN(C(C)C(=O)OCc2cccc(C)c2)S(=O)(=O)c2ccccc21 (centres undefined)	·	-0.9	·	-0.3%	·	·
Cc1cc(C)cc(NC(=O)Nc2ccc(N3CCCCC3)cc2)c1	20µM*[quencher]	-1.6	10.2%	50.1µM*	?	8.91µM*
O=C(Nc1nc(-c2ccccn2)cs1)C1CC1	-7.7%	0.4	0.7%	-11.7%	-1.4%	8.8%
Cc1onc(-c2ccccc2)c1C(=O)Nc1ccc(S(=O)(=O)N2CCOCC2)cc1	·	2.1	·	37.2%	·	50.1µM*
Cc1ccc(N2C(S)=C(C#N)C(=O)NC23CCCCC3)cc1	-18.9%	5.2	?	20µM*	?	28.2µM*
Cc1cc(C(=O)NNc2ccc(F)cc2F)no1	5.9%	0.0	4.5%	8.4%	3.3%	-102.8%[59 µM]
Cc1ccc(P(=O)(CSC(=N)N)c2ccc(C)cc2)cc1	-15.7%	1.9	?	25.9%	12.6µM*	-10.4%[59 µM]
CC1CCN(c2oc(-c3ccc(F)cc3)nc2C#N)CC1	·	-1.3	·	-11.5%	·	10µM*
CCC(C)NC(=S)N1CCN(Cc2ccc3c(c2)OCO3)CC1 (centres undefined)	-6.6%	1.7	-3.8%	-8.2%	-3.2%	25.1µM*
Cc1ccc(C(=O)N2CCN(c3ccc([N+](=O)[O-])cc3)CC2)o1	·	2.1	·	8.0%	·	-12.6%
CC1=CC(C)C2COC(c3ccc[n+](C)c3)C1C2C (centres undefined)	-3.3%	0.0	-2.9%	7.6%	-1.6%	7.08µM*
CC(=O)Nc1ccc(S(=O)(=O)N2CCN(Cc3cccc([N+](=O)[O-])c3)CC2)cc1	-5.3%	2.4	-9.2%	-27.2%	0.1%	31.6µM*
CC(NC(=O)c1cc(Br)ccc1Br)c1ccccc1 (centres undefined)	3.4%	-0.1	-10.7%	2.8%	3.3%	6.6%
Oc1c(Cl)cc(Cl)cc1C=Nc1ccc2c(c1)OCCO2	-19.4%	-1.3	-13.7%	-7.7%	15.8µM*	?
CC1=C(C(N)=O)C(c2ccco2)C(C(N)=O)=C(C)N1	2.2%	3.2	-6.9%	?	-12.5%	56.2µM*
CCc1ccccc1NC(=O)Cn1nnc(C(=O)NCc2ccccc2Cl)c1N	-14.2%	·	?	·	-6.0%	-8.2%[59 µM]
CCc1ccccc1NC(=O)CN1C(=O)c2cccnc2Sc2ccccc21	-4.4%	·	-1.4%	·	-14.8%	36.9%[59 µM]
S=c1[nH]nc(-c2ccncc2)n1/N=C/C(Cl)=C\c1ccccc1	-20.4%	4.1	-12.4%	?	?	·
CCOC(=O)CNC(=O)CN1CCC(c2nc3ccccc3[nH]2)CC1	·	·	·	11.1%	·	2.7%[0.501 µM]
COc1cc(/C=N/N2C(C)CCCC2C)cc(Br)c1O (centres undefined)	-13.5%	-4.6	1.4%	?	-14.1%	?
CCN1CCCc2cc(CN(CCN3CCOCC3)C(=O)Nc3ccc(C)c(C)c3)ccc21	?	-4.5	8.1%	-14.5%	?	8.91µM*
SMILES	Tau fluor cs	Coupling enz	Tau fibril FP	Sfp inh	Tau fibril ThT	G9a inh
Oc1ccc(/C=N/Nc2ccc(C(F)(F)F)cn2)cc1	11.2µM*[quencher]	-3.4	20.6%	0.5%	?	0.5%
Cc1[nH]n(-c2ccccc2)c(=O)c1N=Nc1cccc([N+](=O)[O-])c1	·	0.1	·	11.3%	·	·
Nc1c(C(=O)c2ccccc2)sc(Nc2ccc(Cl)c(Cl)c2)c1C(=O)Nc1ccccc1	?	·	-13.3%	·	20µM*	12.6µM*
CC(C)CNc1oc(-c2ccccc2Cl)nc1C#N	-18.1%	-1.5	8.8%	-10.9%	-1.9%	39.8µM*
CCc1cc(C(=O)NNC(=O)CCN2CCN(c3ccccc3)CC2)sc1C	·	·	·	6.2%	·	39.8µM*
Cc1c(CCC(=O)NCCCn2ccnc2)c(=O)oc2cc3oc4c(c3cc12)CCCC4	·	-1.0	·	8.3%	·	-4.6%[12.7 µM]
COc1ccccc1OCc1nnc(SCC(=O)NCc2ccco2)n1Cc1ccco1	7.9%	-2.2	-4.3%	?	?	79.4µM*
CCCCOc1ccc(C(=O)Nc2ccc3c(c2)N(C(C)=O)CCC3)cc1	-8.9%	·	-1.4%	·	-6.9%	-0.9%[59 µM]
Cc1nc2sccn2c(=O)c1CCN1CCC(=C(c2ccc(F)cc2)c2ccc(F)cc2)CC1	?	-8.1	-17.2%	56.2µM*!	?	1.4%[59 µM]
CC(=O)c1ccc(N2CCN(C(=O)c3ccc(NC4=NC5CS(=O)(=O)CC5S4)cc3)CC2)cc1 (centres undefined)	·	-1.5	·	7.9%	·	3.4%
CCC(=O)Nc1nc(C)c(-c2csc(Nc3ccc(S(=O)(=O)Nc4cc(C)on4)cc3)n2)s1	-20.9%	-1.5	12.3%	-17.1%	-15.9%	50.1µM*
Cc1noc(/C=C/c2ccco2)c1S(=O)(=O)N1CCC(C(=O)NC(C)c2ccccc2)CC1 (centres undefined)	-21.1%	0.2	-1.8%	-13.1%	-17.7%	?
COc1ccc(N(CC(=O)NC2CCCCC2)C(=O)CCC(=O)Nc2nc(C)cs2)cc1OC	·	1.2	·	14.2%	·	21.1%[59 µM]
COc1ccc(N2CCN(C(=O)c3ccc(NS(=O)(=O)c4cccc(F)c4)cc3)CC2)cc1	-25.2%	-0.8	3.1%	3.4%	-13.1%	?
CC(C)(C)c1ccc(C(=O)N2CCN(Cc3ccccc3)CC2)cc1	·	0.0	·	4.3%	·	7.4%
O=S(=O)(Nc1ccc(N2CCOCC2)cc1)c1ccccc1	-16.2%	-0.7	7.5%	6.1%	-13.9%	?
COc1ccc(NC(=O)CN(C)CC(=O)NCc2ccc(C)cc2)cc1	·	·	·	·	·	18.5%[12.7 µM]
CC1CCCC(C)N1/N=C/c1ccc([N+](=O)[O-])cc1 (centres undefined)	·	-2.8	·	-14.8%	·	-39.5%[2.33 µM]
Cc1cc(C(=O)N/N=C/C=C/c2cccc([N+](=O)[O-])c2)n[nH]1	-5.6%	0.0	1.7%	7.7%	?	-35.7%
Cc1ccc(-c2ccccc2)n1-c1cccc(C(=O)O)c1	8.3%	12.0	6.1%	-20.5%	-2.4%	50.1µM*
